Rows were chosen to be rich in hits. Some 3.8% of all compounds tested hit in one or more screens of this group.
Nrf2 inh – Nrf2 qHTS screen for inhibitors; A549 ARE-Fluc reporter, luciferase luminescence, 18-24 h; Potency, µM (highest dose often 46 µM), for inactives: top-dose activity change, negative = inhibition, usual class: inhibitors; 360,000 compounds, 2.1% hits; AID 504444, 2011; note: % is set by controls: 0 for no effect and ±100 for the full control effect; nearly all actives have a fitted effect of over 60% in size
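Cells were seeded and rested 2 h, then exposed to compounds for 18-24 h. CellTiter-Fluor was read first as a viability measure. BugLite was added 15 min before the final luminescent read of ARE-luciferase activity in A549 cells.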
HepG2 viability – qHTS for Inhibitors of TGF-b: Cytotox Counterscreen; HepG2 CAGA-GFP viability, ATP luminescence, 18 h; Potency, µM (highest dose often 46.1 µM), inactives show at the top dose activity change, negative = cytotoxicity, actives largely listed as cytotoxic; 410,000 compounds, 0.76% hits
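CellTiter-Glo luminescence gave cytotoxicity after 18 hours at 37 degrees C. The cells were HepG2 CAGA-GFP in 1% FBS DMEM, stimulated with 500 pg/mL TGF-beta after compound addition. %Activity was normalised to no-cell wells (complete cell-killing) and DMSO (no toxicity), and curves were fitted and classified.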
TGFb inhibitor – qHTS for Inhibitors of TGF-b; HepG2 CAGA-GFP TGF-b/SMAD3 reporter, GFP fluorescence, 18 h; TGF-beta stimulated, 500 pg/mL final; Potency, µM (series often up to 46.1 µM), for inactives: top-dose activity, negative = inhibition, most hits filed as inhibitors; 410,000 compounds, 1.2% hits; AID 588855, 2011; note: % is set by controls: 0 for no effect and ±100 for the full control effect; nearly all actives have a fitted effect of over 65% in size
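GFP signal (ex488/em500-530) from TGF-beta-stimulated HEPG2 CAGA-GFP cells, 500 pg/mL final, 18 h at 37 degrees C in DMEM plus 1% FBS, normalized to unstimulated and DMSO-stimulated controls.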
A549 tox – Nrf2 qHTS screen for inhibitors: counterscreen for cytotoxicity. Potency, µM (highest dose often 46 µM), for the others: top-dose activity change, negative = cytotoxicity, most hits filed as inhibitors. AID 504648, 2011. A549 ARE-Fluc cells, CellTiter-Fluor viability, 18-24 h. 390,000 compounds, 0.16% hits; note: % is set by controls: 0 for no effect and ±100 for the full control effect
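A549 ARE_Fluc cells in 5% FBS OPTI-MEM were exposed to compounds in concentration-response for 18-24 h at 37 deg C. Viability was read by CellTiter-Fluor fluorescence (Ex 405/Em 525) after 30 min, before the luciferase read.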
ATXN2 expr inh – Primary qHTS for Inhibitors of ATXN expression; HEK-293 ATXN2-luciferase reporter, luminescence, 24 h; Potency, µM (top dose mostly 57 µM), without a hit: at the highest dose activity change, negative = inhibition, usual class: inhibitors; 360,000 compounds, 0.72% hits; AID 1745845, 2022; note: % is set by controls: 0 for no effect and ±100 for the full control effect; nearly all actives have a fitted effect of over 55% in size
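ATXN2-luciferase reporter cells (luciferase flanked by upstream and downstream ATXN2 gene portions) were treated 24 h at 37 °C with compounds at up to 57 uM. SteadyGlo luminescence gave expression; GF-AFC fluorescence gave viability.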
S2 tox – Viability Counterscreen for Primary qHTS for Inhibitors of ATXN expression. S2 cells (HEK-293 line with an ATXN2-luciferase reporter) viability, CellTiter-Fluor protease fluorescence, 24 h. Potency, µM (titrated, usually from 56.7 µM), hits mostly cytotoxic. 400,000 compounds, 0.49% hits. AID 651635, 2014; note: nearly all actives have a fitted effect of over 40% in size
* = called active by the depositor; i = inactive; u = inconclusive; x = no result given; ! = not active in a repeat. Calls come from the whole dose curve; as a rule, active = well fitted curve in the direction sought with a large enough effect; inconclusive = small, poorly fitted or top-dose-only effect, or another doubt; inactive = no such curve, though single readings can be large; an effect the other way counts as inactive or inconclusive. Potency is the fitted concentration of half-maximal effect.

SMILES	Nrf2 inh	HepG2 viability	TGFb inhibitor	A549 tox	ATXN2 expr inh	S2 tox
O=C(Nc1ccc(S(=O)(=O)N2CCOCC2)cc1)c1ccc(Cl)cc1	u	-37.0%	-22.0%	8.0%	-10.9%	i
CC(C)(C)C(=O)N(Cc1ccc(Cl)cc1)c1cnccn1	18.4µM*	-13.9%	-17.3%	-1.2%	x	u
COc1ccc(CCn2c(=S)[nH]c(=O)c3[nH]cnc32)cc1OC	-8.5%	x	x	1.0%	x	x
O=C(C1CCC1)N1CCc2cc(S(=O)(=O)Nc3ccc4c(c3)OCCO4)ccc21	u	-22.7%	-13.7%	-13.6%	-19.3%	u
Cc1ccc(NC(=O)c2nc(S(=O)(=O)Cc3ccccc3F)ncc2Cl)cc1C	x	-58.8%	u	x	x	x
COc1ccc(C)cc1N(C)C(=O)Cc1c(C(=O)O)n(C)c2ccccc12	3.3%	-20.4%	-5.7%	-1.4%	-14.6%	i
O=C(Nc1ccc(N2CCN(C(=O)c3ccc(Cl)cc3)CC2)cc1)c1ccc2c(c1)OCCO2	6.51µM*	-5.8%	u	-10.9%	u	u
CCCC(c1c(C)n(C)n(-c2ccccc2)c1=O)c1c(C)n(C)n(-c2ccccc2)c1=O	-7.0%	11.2µM*	-6.0%	-1.2%	-1.3%	i
COc1ccc(OC)c2sc(NC(=O)CCSc3ccccc3)nc12	-9.1%	-8.6%	-8.4%	4.1%	-7.4%	i
O=C(OCC#CCSc1nnc(-c2cccc3ccccc23)o1)c1ccc(F)c(F)c1	9.6%	x	x	-3.2%	x	x
O=S(=O)(c1ccc2nc(SCc3cccc(Cl)c3)[nH]c2c1)N1CCOCC1	x	x	0.0%	x	-12.8%	i
Cc1ccc(Sc2c(C)nn(C(=O)c3ccc(Br)cc3)c2C)cc1	2.0%	-27.0%	-13.9%	0.8%	13.2%	i
COc1cccc(C(C)(O)c2nc(-c3cc4ccccc4o3)cs2)c1 (stereo not drawn)	x	-80.0%	8.91µM*	x	4.5%	i
CCC(C)NC(=O)CC(NS(=O)(=O)c1ccc(NC(C)=O)cc1)C(C)C (stereo not drawn)	-2.8%	3.4%	-9.8%	-8.7%	-14.8%	i
CC(O)(c1cccc(F)c1)c1nc(-c2csc3ccccc23)cs1 (stereo not drawn)	x	-66.3%	12.6µM*	x	0.0%	u
O=C1CC(c2nc3ccccc3n2CCCCOc2ccccc2)CN1c1ccccc1Cl (stereo not drawn)	u	-45.4%	u	-27.3%	u	28.2µM*
COc1ccc(NS(=O)(=O)c2ccc(N/N=C(\C)c3ccncc3)c([N+](=O)[O-])c2)cc1	20.6µM*	1.1%	u	u	-20.9%	i
CCOc1ccc(CNC(=O)c2ccc(Sc3ccc(Cl)cc3)c(NC(C)=O)c2)cc1OC	u	-33.0%	11.2µM*!	3.1%	-14.0%	u
C=Cc1cccc(NC(=O)c2ccc(NC(=O)c3ccco3)cc2)c1	10.3µM*	3.1%	-4.7%	0.2%	u	i
O=C(Nc1cccc(/C=C/c2ccccn2)c1)c1ccc(-n2cncn2)c([N+](=O)[O-])c1	u	-21.3%	u	-18.8%	u	17.8µM*
Cc1cc(C)cc(NS(=O)(=O)c2ccc(-c3cc(C)no3)cc2)c1	u	-53.7%	12.6µM*	-12.2%	x	x
O=C(NNC(=S)Nc1cccc(C(F)(F)F)c1)c1ccccc1Cl	-25.2%	-83.8%	14.1µM*	2.7%	u	i
C(=C\c1ccnc2ccccc12)/c1cccs1	x	-30.4%	u	x	x	x
Cc1oc(-c2ccccc2NC(=O)c2ccccn2)nc1CNC(=O)c1ccc(Oc2ccccc2)o1	x	x	x	x	x	i
COc1ccc(NC(=O)CCSc2nc(-c3ccco3)cc(C(F)(F)F)n2)cc1OC	-8.5%	-10.7%	-3.8%	-9.6%	8.5%	i
SMILES	Nrf2 inh	HepG2 viability	TGFb inhibitor	A549 tox	ATXN2 expr inh	S2 tox
Cc1ccc(C)c(Cn2c(=O)n(CCCC(=O)NCc3ccc4c(c3)OCO4)c(=O)c3sccc32)c1	u	-25.5%	-28.6%	-8.5%	x	x
O=C(Nc1ccccc1N1CCCC1)c1ccc([N+](=O)[O-])o1	16.4µM*	-80.9%	25.1µM*	u	u	u
Cc1nnc(SCc2ccccc2)c2cc3sccc3n12	6.9%	-36.3%	x	15.3%	x	x
Cc1cc(C)nc(NNC(=O)c2ccccc2O)n1	u	-48.9%	-9.1%	-5.5%	x	i
Cn1nnnc1Sc1ncnc2scc(-c3cccc(Br)c3)c12	23.1µM*	-52.3%	u	-26.0%	8.91µM*	14.1µM*
Cc1cccc2sc(N(CCCN(C)C)C(=O)CCc3ccccc3)nc12	u	-109.8%	12.6µM*	u	u	i
O=S(=O)(Nc1ccc(F)c(C(F)(F)F)c1)c1ccc(N2CCCCS2(=O)=O)cc1	x	-24.7%	10µM*	-7.3%	-27.0%	i
O=C1C=C(c2ccc3[nH]ccc3c2)C[C@@H](c2ccc(Cl)cc2)C1	u	-23.0%	11.2µM*	-9.7%	0.0%	u
Cc1ccc(/C=N/Nc2ncc(Cl)cc2Cl)s1	u	-30.8%	u	5.8µM*	13.0%	i
CCC(C)[C@H](N)C(=O)N[C@H]1CCC2C3CC=C4C[C@@H](O)CC[C@]4(C)C3CC[C@@]21C (stereo partly drawn)	x	15.8µM*	u	x	x	u
COc1ccc(NC(=O)c2ccc3c(c2)NC(=O)CS3)cc1	-9.8%	5.7%	8.0%	-1.6%	9.9%	i
CCOc1ccc(CCNC(=O)Cn2c(-c3cccs3)cc3cc(F)ccc32)cc1OCC	u	-62.4%	u	-13.5%	22.4µM*	11.2µM*
Cc1cc(C)c2c(C)nn(-c3ccccc3)c2n1	18.7%	-16.6%	1.6%	9.2%	3.8%	i
Cc1ccc(Cn2c(=O)n(CCc3ccccc3)c(=O)c3c(C)c(C)sc32)cc1	-10.7%	0.9%	-4.3%	2.2%	-1.7%	i
Cc1ccc(C(=O)CCS(=O)(=O)c2ccc(F)cc2)cc1	-0.1%	12.6µM*	15.8µM*	-1.0%	4.4%	i
O=C(CSC(=S)N1CCCC1)NCC(=O)Nc1ccc(F)c(F)c1	4.6%	-24.6%	-7.4%	-8.0%	-7.4%	i
Cc1cc(OC(C)C(=O)Nc2ccncc2)ccc1Cl (stereo not drawn)	18.4µM*	-75.9%	u	-3.0%	x	u

Screening results: PubChem, National Center for Advancing Translational Sciences (NCATS)
